In ChEMBL document CHEMBL3988442, “University of Dundee, Small-Polar-MMV Screening Library” (2021):
Out of some 48,000 compounds screened, about 13,000 (27%) showed an effect of 50% or more. The list shows a part of the results.

System: Wolbachia pipientis
Assay: Anti-Wolbachia Cell-Based Screen
Format: functional
Parameters: scale not given: in the data most compounds retested in dose-response had high values
Details: 5 µM

SMILES | Percent Effect [%]
CN1CCN(Cc2noc(CC3CCc4ccccc43)n2)CC1 (stereo not given) | 3.539
CCS(=O)(=O)NC[C@]12COC[C@H]1CN(Cc1sccc1C)C2.O=C(O)C(F)(F)F | -13.08
CCS(=O)(=O)N1CCc2cc(C(=O)N(C)C)c(NCC3CC3)nc2CC1 | 112.1
Cc1ccc(CN2C[C@H](OCCN(C)C)[C@H]3OCCC[C@H]32)o1.O=C(O)C(F)(F)F.O=C(O)C(F)(F)F | 11.84
CCS(=O)(=O)N1CCc2ccc(NC(=O)Nc3cccc(F)c3)cc21 | 144.6
Cc1nc(CN2CCOC(Cn3cccn3)C2)nc2ccccc12 (stereo not given) | 103.8
Cc1cccc(C2(O)CCN(C(=O)c3ccccn3)CC2)c1C | 8.443
COc1cc(Cl)cc(C(=O)N2CCC3(CC2)CNC(=O)C3)c1 | -6.802
O=C(C1=CCCC1)N1CCO[C@H]2[C@@H](OCC3CC3)CC[C@@H]21 | -8.51
O=C([C@H]1CCCO1)N1Cc2nccn2CC(COc2cccnc2)C1 (stereo not given in full) | 99.26
CC1CCN(C)c2ccccc2N1C(=O)c1ccn(C)c(=O)c1 (stereo not given) | -9.489
c1ccc(N2CCOCC3(CCCN(c4nccs4)C3)C2)nc1 (stereo not given) | 105.2
CN(C)C(C)(C)CNC(=O)C(C)(C)c1ccccc1F | -19.41
O=C(Nc1cc(CSCCO)ccn1)c1cc2ccccc2[nH]1 | -29.11
O=C(NCC1CC1)C1=NOC2(CCN(Cc3ccsc3)C2)C1 (stereo not given) | -10.07
CCc1nnc(N2CCN(c3ccccc3)C(=O)C2)o1 | 1.843
COCCCNC(=O)c1ccccc1S(C)(=O)=O | 133.8
CN(C)CCN1CCOCC2(CCCN(C(=O)c3ccccc3)C2)C1.O=C(O)C(F)(F)F.O=C(O)C(F)(F)F (stereo not given) | -4.449
Cc1ccc(N2CCc3sc(C(=O)N4CCOCC4)cc32)nn1 | 84.11
NCC1Cc2cccc(-c3nccc(N4CCC(O)CC4)n3)c2O1 (stereo not given) | -9.933
NC(=O)COCCNC(=O)Nc1sc2ccccc2c1Cl | 6.222
Cc1noc2nc3c(c(C(=O)/N=c4\[nH]ncs4)c12)CCC3 | 123.1
COc1cccc2c1OCC(Cc1cnc(N)c(C)c1)C2 (stereo not given) | 43.69
O=C(c1nnn(-c2ccccc2Cl)c1-c1ccccn1)N1CCSCC1 | 5.989
O=C(O)C(F)(F)F.O=C1CC[C@H]2[C@H](CCN2c2ncccn2)N1c1ccccc1 | 99.41
CCOc1ccc(C(=O)NCc2ccnc(N3CCN(C)CC3)c2)cn1 | 4.898
CN(CCNC(=O)N1CCN(Cc2ccon2)CC1)c1ccccc1 | -8.314

SMILES | Percent Effect [%]
CCOc1cncc(NCCc2nnc3ccccn23)n1 | -20.41
O=C(c1cccc(C(F)(F)F)c1)N1CC(=O)N(C2CCC2)CC(O)C1 (stereo not given) | 119.9
OCCOc1cc(F)ccc1NCc1nc(-c2cccs2)no1 | 14.46
Cn1cc(C2CCCN2C(=O)c2cnc(-c3ccccn3)s2)cn1 (stereo not given) | 99.88
CN(Cc1ccc(-n2ccnc2)cc1)CC1CCCN1c1cccnn1 (stereo not given) | 126.9
Cc1ccc(CN2Cc3cnn(C)c3C(COCC3CC3)C2)o1 (stereo not given) | 20.07
O=C(Nc1c(N2CCCC2)cccc1N1CCCC1)c1cnsn1 | -3.532
O=c1nc(SCc2ccncc2)c2c(n1CCO)CCC2 | 3.515
Cn1cc(CN2CC[C@@H]3[C@@H](CCC(=O)N3CC3CCNCC3)C2)cn1 | -8.948
CCN(C(=O)NCCc1ccccc1Cl)C(C)CS(C)(=O)=O (stereo not given) | -2.563
CNc1ccc(CC2CCCN(C(=O)c3c(C)noc3C)C2)nn1 (stereo not given) | 118
CN(C)c1cc2c(nn1)CCN(C(=O)C1Cc3ccccc3S1)C2 (stereo not given) | -0.2262
CC1COCCN1C(=O)COc1cccc(Oc2ccccn2)c1 (stereo not given) | 91.48
O=C1N(Cc2ccccc2F)CCCC12CCN(C1CCSCC1)C2 (stereo not given) | -13.98
COC[C@H](C)Nc1cc(C)c2ccc(SC)cc2n1 | 11.13
O=C1C(N2CC[C@@H](O)C2)CCCN1Cc1cccc(C(F)(F)F)c1 (stereo not given in full) | 107.1
CC1(C)CC(=O)N(CC(=O)Nc2ccon2)c2ccccc21 | 100.4
COCCn1c2c(ccc1=O)CC(NCc1cnn(C)c1)CC2 (stereo not given) | 90.26
COc1ccc(CNC(=O)c2ccc(Br)cn2)cc1 | -6.814
COCCN(CCOC)C(=O)c1ccn(-c2ccccc2Cl)n1 | 2.098
CNC(=O)C(c1cccc(Cl)c1)C(C)C (stereo not given) | -9.115
Cc1nc(C)n(C2CCCN(C(=O)c3cccnc3NC(C)C)C2)n1 (stereo not given) | -8.043
CN(C)C(=O)CO[C@H]1CN(Cc2ccccc2)[C@@H]2CCCO[C@H]12.O=C(O)C(F)(F)F | 0.8065
O=C(Cc1ccc(F)cc1)NCCc1ccoc1 | 13.31
CNC(=O)Cc1csc(NC(=O)C2CSCCC(=O)N2)n1 (stereo not given) | 9.778
CCN(Cc1ccoc1)C(=O)NC1CCN(CC=C(C)C)CC1 | -3.465
CN(C)Cc1nn(C)c2c1CN(C(=O)c1cccc(C#N)c1)C2 | 110.3

SMILES | Percent Effect [%]
O=C(Cc1cccs1)N1CCc2nnc(COc3cncnc3)n2CC1 | -9.187
COCCn1ccnc1C1CCN(Cc2ccccc2C#N)CC1 | -0.03291
COc1ccc(C(CO)NC(=O)Nc2cccc(C#N)c2)cc1 (stereo not given) | -8.791
Cc1nnc(C(C)Nc2cccc(COCCOC(C)C)c2)o1 (stereo not given) | -13.05
O=C(Nc1cc(Cl)ccc1Cl)NC1CCN(C2CCOC2)CC1 (stereo not given) | -16.63
Cn1nccc1-c1ncc(-c2cc(C(=O)O)n(CC3CC3)c2)cn1 | 118.9
CCCn1cc(CN2CCCC2c2nccc(CN(C)C)n2)cn1 (stereo not given) | 91.04
Cc1ccc(N2CCN(Cc3ccccc3)C3(CCNCC3)C2=O)cn1.O=C(O)C(F)(F)F | -1.603
CN(C)Cc1ccc(C2CCCCN2C(=O)c2cccnn2)cc1 (stereo not given) | -5.621
CCc1ccc(C(C)NCc2nccn2Cc2ccccc2)o1 (stereo not given) | -9.423
CC(C)c1nnc(CN2CCCC2Cn2cncn2)o1 (stereo not given) | 2.76
OC1CCCOC12CCN(c1ncccn1)CC2 (stereo not given) | 8.98
CC(=O)N1CCN(c2cc(CCN)nc(C3CC3)n2)CC1.Cl | 89.11
COCCC1(C(=O)NCCc2nncn2C2CC2)CCC1 | -3.297
COCCOCC(=O)Nc1ccc(C)cc1Cl | 120.1
O=C(N[C@@H]1CN(c2ncc(F)cn2)[C@@H]2COC[C@@H]21)c1cscn1 | -1.705
CC(=O)N1CCCN(C(=O)c2cnc3n[nH]c(C)c3c2)CC1 | 0.885
COCCCS(=O)(=O)N1CCN(c2cccc(O)c2)CC1 | -6.016
COc1cccc(-c2noc3c2CN(c2ncnc4c2CCC4)CC3)c1 | -1.898
Cc1cccc(CN2CCS(=O)(=O)[C@@H]3CCN(S(C)(=O)=O)CC[C@@H]32)n1.O=C(O)C(F)(F)F | -6.526
C[C@@H]1CN(c2ccc(C#N)cn2)CC[C@@]1(O)C1CCOCC1 | 124
COC(=O)c1sccc1S(=O)(=O)NCCc1ccoc1 | -8.727
COCc1cccc(NC(C)C(=O)N(C)Cc2cccc(F)c2)c1 (stereo not given) | -0.4154
CSc1ncccc1C(=O)NCCC(O)c1ccco1 (stereo not given) | -7.347
CC(C)Oc1cccc(-c2nc3c([nH]2)CCCNC3=O)c1 | 99.49
Cc1cc2cc(CNC3CCN(S(C)(=O)=O)CC3)oc2cc1C | -4.149
CCOCc1nn(C)c2c1CN(Cc1cccs1)CC2.O=C(O)C(F)(F)F | 87.87

SMILES | Percent Effect [%]
Cc1cc(NC(=O)NCCc2cscn2)nn1C | -10.8
CSC(C)C(=O)NS(=O)(=O)CCc1ccccc1 (stereo not given) | -7.68
O=C(NCc1cc[nH]n1)N1CCCCC(N2CCCC2)C1 (stereo not given) | 0.854
Cc1cccc(OC(C)C(=O)NCC2(N(C)C)CCCC2)c1 (stereo not given) | 4.772
Cc1nnc2n1CCN(C(=O)c1cc(Cl)c[nH]1)C2 | -1.056
CCN1CCN(C[C@@H]2CN(c3ncccc3Cl)C[C@@H]2CO)CC1 | -1.669
O=C(N1CCOCC1)[C@@]12CCO[C@@H]1CCN(CC1CCCCC1)C2.O=C(O)C(F)(F)F | 16.73
Cc1n[nH]c(SCC(=O)NC(c2ccccn2)C(C)C)n1 (stereo not given) | 0.231
O=C(Cc1ccccn1)N1CCC2(CC1)CN(CC1CC1)C(=O)CO2.O=C(O)C(F)(F)F | 15
CCC1CN(Cc2nnc(C3CC3)o2)CCC(=O)N1Cc1ccccc1 (stereo not given) | 1.6
Cc1ccc(CN2C[C@H]3C[C@H](C(=O)NCc4cccnc4)[C@@H](C2)O3)cc1 | 0.7721
CN(Cc1nccn1C)CC1CCOc2ccccc2C1 (stereo not given) | 12.56
CCOCC(=O)NCC(CC)(OC)c1ccccc1 (stereo not given) | 1.259
Cc1ncsc1CCC(=O)N1CCN(CCn2cncn2)CC1 | -30.48
CN(C)C(=O)CN1C(=O)CO[C@@H]2CN(c3ccccn3)C[C@H]21.O=C(O)C(F)(F)F | -2.034
CN(C)C[C@@H]1CN(C(=O)c2cc(-c3ccccc3)n[nH]2)C[C@@H]1CO | 104.8
COCCNc1nnc(-c2ccccn2)s1 | 158.8
COCCNC(=O)Nc1cccc(COCCOC(C)C)c1 | -33.02
CC(C)c1cc(NC2CCCN(C(=O)c3cccs3)C2)ncn1 (stereo not given) | -8.38
Cc1cc(C(=O)NCC(=O)NC(c2ncccc2C)C(C)C)c(C)o1 (stereo not given) | -6.286
CN1CC[C@]2(CN(S(C)(=O)=O)C[C@H]2c2ccccc2)C1=O | 102.2
CC(C)N(C)CC(=O)NCC(O)c1cc2ccccc2s1 (stereo not given) | -11.06
CCN1CCn2c(C)cnc2C12CCN(C(=O)c1ccc(Cl)cc1)CC2.O=C(O)C(F)(F)F | -23.96
CSCCC(NC(=O)c1nc(SC)ncc1Cl)C(=O)O (stereo not given) | 130.6
